Whole data set: some 59,000 sequences, median the read-out near -0.00055, cut for the lowest 2% near -2. Shown is part of a subset that was picked to be rich in the lowest values.

The nature of this assay: Identification of proteins required for the processing of the EWS-FLI1 nascent transcript.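 Note: robust z of luciferase light less the median z of siRNAs with the same seed.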 The settings on record: TC32 Ewing sarcoma NR0B1-luc vs CMV-luc (EWS-FLI1 target promoter against control promoter), 48 h; screened at 20 nM (by protocol). The protocol: Ewing sarcoma (ES) cells depend on the EWS-FLI1 fusion transcription factor for cell survival. Using an assay of EWS-FLI1 activity and genome-wide siRNA screening we have identified proteins required for the processing of the EWS-FLI1 nascent transcript. Parallel genome-wide siRNA-mediated RNAi screens were conducted in Ewing sarcoma TC32 cell lines expressing a luciferase (luc) reporter protein driven by either the promoter of the EWS-FLI1 target gene NR0B1 (TC32-NR0B1-luc) or the CMV promoter (TC32-CMV-luc). Luciferase activity was assessed 48 hours post siRNA-transfection.
Twenty microl of serum-free media containing Lipofectamine RNAiMax (0.05 microl) was added to wells containing siRNA (0.8 pmol). Lipid and siRNA were allowed to complex for 45 min at ambient temperature before addition of 600 cells in RPMI-1640, 20% FBS to yield final transfection mixtures containing 20 nM siRNA in RPMI-1640, 10% FBS. Luciferase expression was measured using OneGlo (Promega, Madison, WI). The genome-wide screening campaign was conducted using Ambion's human genome library version 4.1 (Ambion, Austin TX). This library targets approximately 21000 human genes, three siRNAs per gene. Each siRNA is arrayed in an individual well of a 384-well plate. Parallel transfections were conducted in TC32-NR0B1-luc and TC32-CMV-luc cell lines and luciferase expression (OneGlo, Promega) was assayed 48 h later on a PerkinElmer Envision 2104 Multilabel plate reader (PerkinElmer, Waltham, MA). Qiagen's AllStars Negative control was incorporated on all screening plates for normalization (16 wells per plate). Qiagen, Germantown, MDsiGL4 was incorporated as a positive transfection control (16 wells per plate) on all plates. […] The raw luciferase data for the NR0B1- and CMV-luc screens were normalized and z-score-MAD transformed using standard methods (Chung et al., 2008). The miRNA-like seed sequence of every siRNA was determined and the median z-score for all siRNA sequences with the same seed sequence was calculated. This z-score was subtracted from the z-score associated with each siRNA with that seed sequence to generate a seed-adjusted z-score value (Z) that was used when the results for the three siRNAs corresponding to each gene were compared (Marine et al., 2012)
Sequence AUUGUUACUAUUGGACAGG against RFPL4A gave a seed-corrected z-score of 0.248.

With UCCUGGAGCACAUCAGUGC against ASPRV1, the seed-corrected z-score is 0.0418.

UUUCGAAUUAACGCAACUG against HECTD1 came in with a seed-corrected z-score of 0.00197.

The sequence UUAAACUCCACGUCGUCAG against SIRPB1 came in with a seed-corrected z-score of -0.756.

UCACAGAUGCCUGUAAAUG against TSACC: the seed-corrected z-score was -0.571.

In the case of UUGGUUAACUGGUCAAUCC against SLC40A1, the seed-corrected z-score came out at -0.655.

In the case of UCAUAGGACCAGUCAAUGC against CPA2, the seed-corrected z-score was 0.13.

Turning to UACUCGCUCACCACAAAGG against SRSF4, the seed-corrected z-score is -0.234.

Take UCUGUAACCUUGGUAAGGC against C10orf2: the seed-corrected z-score is 0.0621.

AAAACGAUCAAAAUCUGUC against RPL14 showed a seed-corrected z-score of -2.5.

UGAAUGGACAGUAUCUCUG against CCDC54 displayed a seed-corrected z-score of -0.774.

ACUGUAAUUACUAAGAUCU against CXCR2 returned a seed-corrected z-score of -1.37.

Turning to UCACCUUCCGCUUCGACUU against FAM181B, the seed-corrected z-score was 2.19.

Consider UUUUGUUGUGAGCUGAUGC against SF3B4, for which the seed-corrected z-score is -3.

As for AUAAUAUGAUUCCUAAUCC against FAM188A, the seed-corrected z-score came out at 0.685.

For UCAAGUAAACUAGUCGUUU against VKORC1L1, the seed-corrected z-score worked out at -0.26.

AAUCAUAACUGUCAUAUCC against DSPP returned a seed-corrected z-score of 0.304.

With UCGCUGAUUAGCUUUCUCC against CUX2, the seed-corrected z-score came to 0.0999.

The sequence UUUAUUUAGACUUAUGAUC against PTH had a seed-corrected z-score of -2.27.

Turning to UAGAUUCUCGUGCACAGCC against KIFC3, the seed-corrected z-score was 0.0224.

As for UUGAUUCUCGGGUCUUUGG against FAM71F2, the seed-corrected z-score is -12.6.

UGCAUGGUGAUAGUCAGGU against CD7: the seed-corrected z-score came out at -0.0598.

Turning to UCCAGCUGAACUGUCACUC against TBX10, the seed-corrected z-score is -0.201.

Take UUCAUGACAGUGACGAUGC against ITPR3: the seed-corrected z-score was -0.0506.

UCAUAUACAGCAAACGGGC against RHOJ: the seed-corrected z-score was -0.695.

As for UUUAGUUCUUCCCUUAUGG against PDGFC, the seed-corrected z-score is -0.075.

For the sequence UCAUAGUCCACGAGUUUCC against BIN2, the seed-corrected z-score was found to be 0.142.

AAACUAAUGAAAUAGUGCC against GPR39 yielded a seed-corrected z-score of -0.0661.

As to UUCCUAAUAAACCCAGCGC against SOWAHD, the seed-corrected z-score stood at -0.0823.

In turn, UAUCCUAAAAUCGCUGUUG against ARNTL2 displayed a seed-corrected z-score of -0.114.

UCAGUAGCAACUGCCCUUU against MGAT4EP: the seed-corrected z-score is -2.02.

AUGGGAAUUAUGUCGGUUG against SCEL registered a seed-corrected z-score of 0.236.

Sequence AACUCUUCACGUACUAGCC against PKD2 had a seed-corrected z-score of 0.287.

On to UUUUAUAGAGGGAUAUUCG against NPC2, for which the seed-corrected z-score came out at 1.05.

In the case of UCAGGUGCAAAGCUACUGG against PARK2, the seed-corrected z-score is -2.4.

UAGGAAACCAAGCACAUCU against SH3BGRL registered a seed-corrected z-score of 1.88.

UACUGAAGUAGUUAGGAUC against INO80C displayed a seed-corrected z-score of 1.43.

UUUAUUCCCAAAGGCUCUG against PTGER1 had a seed-corrected z-score of -0.569.

In turn, UAGCGAUUGUGAAUCUUGC against RNF19A gave a seed-corrected z-score of -0.443.

On to AUCUCUGUAAGAUUGAUUC against ELMOD2, for which the seed-corrected z-score amounted to 0.0598.

In turn, UUUCCUGCACCCAUAAGUC against C11orf58 showed a seed-corrected z-score of -0.0639.

On to UAAGGGUCAAUGCAGUAGU against ZAR1L, for which the seed-corrected z-score is -0.414.

In the case of UUUGGGCUUAGCGGCUUUG against HIST1H1B, the seed-corrected z-score was -2.05.

Regarding UUUGGAAGACUGGAGCAGG against CTIF, the seed-corrected z-score is 0.631.

UGUCAAAUGAAAUUCCUUC against DHX38 had a seed-corrected z-score of -0.779.

Sequence UUUCAGCUGCGCUCGGUUC against GOLGA6L2 displayed a seed-corrected z-score of -3.72.

For the sequence UCCAUAAUCUGUUUCGCUG against INTS4, the seed-corrected z-score stood at -1.43.

AAUAGUACCACCAAAGCAC against ELOVL2 registered a seed-corrected z-score of -0.0356.

Consider UUCGAUACCAGCCGGUAGC against F8A2, for which the seed-corrected z-score is -12.9.

Sequence UAACUCGAAAGUGAACUUC against MYOZ3 had a seed-corrected z-score of 0.0654.

As for UUCAAAUCCCUAUUAAAGC against ARFIP1, the seed-corrected z-score is 0.962.

Sequence UUCAUUUGCUCGAUGGUUG against MAPK1 showed a seed-corrected z-score of 1.09.

In turn, AUAGUAACGAUCAACUCCA against NDUFA1 yielded a seed-corrected z-score of 0.512.

Regarding ACAGUGGUGAACGUGAUGC against JPX, the seed-corrected z-score was -2.26.

In turn, UAAGUUCUUGUAUCUUCCC against ATP6V1G3 registered a seed-corrected z-score of 0.313.

AUCGUCUUGACUGUGGUCC against CEACAM1 gave a seed-corrected z-score of -0.766.

Regarding AUAGCCUCCAGUCCAAUUG against TM2D3, the seed-corrected z-score is -2.03.

Sequence UUCAGCAUCACGAACAUCC against SRSF10 gave a seed-corrected z-score of -1.61.

Sequence UCUGUUGGUACUGUGCAGG against PPA1 came in with a seed-corrected z-score of -1.37.

Consider UCUGUUUUGAAGGACCUCU against ENTPD6, for which the seed-corrected z-score was 0.116.

Take UUUUGAUUGAGAGGAUCGU against MBD2: the seed-corrected z-score was 0.911.

The sequence UAAAGAGUGGUGUUGGUGG against RSPH3 had a seed-corrected z-score of -0.756.

On to UGCAUAAUAAGUCAUGUGG against DCN, for which the seed-corrected z-score was -0.34.

Regarding UAAGUCGAACCUUAUCUCC against AIM2, the seed-corrected z-score is -0.16.

Sequence UCUAAUUCCAUACUGAUUC against PRKCQ-AS1 yielded a seed-corrected z-score of -0.219.

AUAGGUCUGACUCAGCUGC against CCDC155 displayed a seed-corrected z-score of -2.23.

UCCCGUACCAAGGGUAGCU against FAM78B came in with a seed-corrected z-score of 0.456.
